# Source: PubChem BioAssay (NCATS)
# Results filed as inconclusive are left out. Where a call stands in place of a potency, no number is given. Activity calls are given as the source filed them. The call rests on the fitted dose curve; in most records, active means well fitted cell-killing curve with a large enough effect; inconclusive means small, poorly fitted or top-dose-only effect, or effect the other way; inactive means no such curve, though single readings can be large or run the other way.
# Experiment: Quantitative High-Throughput drug screen in 47 multiple myeloma cell lines against the NCATS MIPE library collection: L363_DSMZ cell viability assay (AID 1918984); further: nearly all actives have a fitted effect of over 40% in size
# Details: L363 myeloma viability, CellTiter-Glo ATP luminescence, 48 h; series mostly up to 45.8 µM
# Description: PI: Beverly A. Mock Ph.D.
# Laboratory of Cancer Biology and Genetics,
# Center for Cancer Research, National Cancer Institute,
# National Institute of Health, Bethesda, Maryland
# Drug resistance and disease progression are common in multiple myeloma (MM) patients, underscoring the need for new therapeutic combinations. […] We hypothesized that effective combinations would reduce MYC expression and enhance p16 activity. […] These preclinical data identify potentially useful drug combinations for evaluation in drug-resistant MM and reveal potential mechanisms of combined drug sensitivity.
# Described herein is the primary MIPE qHTS used to cherrypick compounds. Validated compounds were then further tested for potential synergistic activiy.
# [1] Peat TJ, Gaikwad SM, Dubois W, Gyabaah-Kessie N, Zhang S, Gorjifard S, Phyo Z, Andres M, Hughitt VK, Simpson RM, Miller MA, Girvin AT, Taylor A, Williams D, D'Antonio N, Zhang Y, Rajagopalan A, Flietner E, Wilson K, Zhang X, Shinn P, Klumpp-Thomas C, McKnight C, Itkin Z, Chen L, Kazandijian D, Zhang J, Michalowski AM, Simmons JK, Keats J, Thomas CJ, Mock BA. Drug combinations identified by high-throughput screening promote cell cycle transition and upregulate Smad pathways in myeloma. Cancer Lett. 2023 Aug 1;568:216284. doi: 10.1016/j.canlet.2023.216284. Epub 2023 Jun 24. PMID: 37356470; PMCID: PMC10408729.
# SEQUENCE No. (e.g., 1, 2, 3, etc.); […] (e.g., Cells, Incubation, Reagent, etc.); VALUE and DESCRIPTION.
# 1; Cells; 5 uL; white, solid bottom 1536-well Greiner assay plate.
# 2; Compounds; 23 nL; Kalypsis pin tool (Wako USA) equipped with a 1536-well pin head to transfer to the assay plates.
# 3; Incubation; 48 hours; 37C incubation.
# 4; Reagent;5uL; CellTiter Glo (Promega).
# 5; Detector; 425V; Luminescence; Viewlux PerkinElmer.
# NOTES (numbers refer to Sequence numbers above)
# 1. The cell-based screening methods employed in this study were like those previously published. Briefly, the corresponding myeloma cell lines were screened in 1,536-well plates with 500 cells, 5-uL per well for inhibition of cell viability (assessed by measuring ATP levels with CellTiterGlo).
# 2. NCATS MIPE 4.0 library of approved and investigational drugs were added using the Kalypsis pin tool. Wells treated with DMSO only for 100% viability and media only for 0% viability were used as controls.
# 3. The assay plates were covered and incubated for 48 hours in a 37C, 5% CO2 incubator with controlled humidity.
# 4. After 48 hours, CellTilter-GloTM luminescent substrate mix (Promega) reagent was added to the assay plate and plates we incubated for 5 min at room temperature.
# 5. Signal was measured as median relative luminescence units on a ViewLux (PerkinElmer) multiplate reader.
# [1] Heske CM, Davis MI, Baumgart JT, Wilson K, Gormally MV, Chen L, Zhang X, Ceribelli M, Duveau DY, Guha R, Ferrer M, Arnaldez FI, Ji J, Tran HL, Zhang Y, Mendoza A, Helman LJ, Thomas CJ. Matrix Screen Identifies Synergistic Combination of PARP Inhibitors and Nicotinamide Phosphoribosyltransferase (NAMPT) Inhibitors in Ewing Sarcoma. Clin Cancer Res. 2017 Dec 1;23(23):7301-7311. doi: 10.1158/1078-0432.CCR-17-1121. Epub 2017 Sep 12. PMID: 28899971; PMCID: PMC6636827.
# Potency means the concentration at half of the fitted maximal effect.
row,Compound,Potency
1,Cn1c(=O)c2c(ncn2C)n(C)c1=O,inactive
2,CC(C)NCC(O)COc1ccc(CCOCC2CC2)cc1 (stereo not given),inactive
3,CC(CCc1ccc(O)cc1)NCCc1ccc(O)c(O)c1 (stereo not given),18.7 µM (active)
4,O=C1c2c(O)ccc(O)c2C(=O)c2c(NCCNCCO)ccc(NCCNCCO)c21,2.35 µM (active)
5,COC(=O)Nc1nc2ccc(C(=O)c3cccs3)cc2[nH]1,0.001 µM (active)
6,COc1ccc2c(c1)c(CC(=O)O)c(C)n2C(=O)c1ccc(Cl)cc1,18.7 µM (active)
7,NC(=O)OCC(COC(N)=O)c1ccccc1,inactive
8,COc1cc2c(c(OC)c1OC)-c1ccc(OC)c(=O)cc1[C@@H](NC(C)=O)CC2,inactive
9,CN(C)CCCN1c2ccccc2CCc2ccc(Cl)cc21,16.6 µM (active)
10,O=C(C1CCCCC1)N1CC(=O)N2CCc3ccccc3C2C1 (stereo not given),inactive
11,Cc1ccc(C(=O)Nc2ccc(S(=O)(=O)O)c3cc(S(=O)(=O)O)cc(S(=O)(=O)O)c23)cc1NC(=O)c1cccc(NC(=O)Nc2cccc(C(=O)Nc3cc(C(=O)Nc4ccc(S(=O)(=O)O)c5cc(S(=O)(=O)O)cc(S(=O)(=O)O)c45)ccc3C)c2)c1,inactive
12,CC(C)NCC(O)c1ccc(O)c(O)c1 (stereo not given),1.87 µM (active)
13,CC(C)(C)C(=O)Oc1ccc(S(=O)(=O)Nc2ccccc2C(=O)NCC(=O)O)cc1,inactive
14,CS(=O)(=O)Nc1ccc([N+](=O)[O-])cc1Oc1ccccc1,inactive
15,NS(=O)(=O)c1cc2c(cc1Cl)NCNS2(=O)=O,inactive
16,Cc1cn([C@H]2C=C[C@@H](CO)O2)c(=O)[nH]c1=O,inactive
17,Clc1ccc(C(c2ccccc2Cl)C(Cl)Cl)cc1 (stereo not given),inactive
18,COc1cc2nc(N3CCN(C(=O)c4ccco4)CC3)nc(N)c2cc1OC,7.43 µM (active)
19,COc1nc(C)nc(Cl)c1NC1=NCCN1,inactive
20,NC(CO)C(=O)NNCc1ccc(O)c(O)c1O (stereo not given),inactive

row,Compound,Potency
1,COc1cc2nc(N3CCN(C(=O)C4COc5ccccc5O4)CC3)nc(N)c2cc1OC (stereo not given),inactive
2,CNCCCC12CCC(c3ccccc31)c1ccccc12,16.6 µM (active)
3,CN(C)c1nc(N(C)C)nc(N(C)C)n1,inactive
4,CN1CCC(=C2c3ccccc3CC(=O)c3sccc32)CC1,23.5 µM (active)
5,COc1ccc(C2CNC(=O)C2)cc1OC1CCCC1 (stereo not given),inactive
6,Cc1cc(C(C)(C)C)c(O)c(C)c1CC1=NCCN1,inactive
7,CS(=O)(=O)CCNCc1ccc(-c2ccc3ncnc(Nc4ccc(OCc5cccc(F)c5)c(Cl)c4)c3c2)o1,9.35 µM (active)
8,CN1C(C(=O)Nc2ccccn2)=C(O)c2ccccc2S1(=O)=O,inactive
9,Cc1ccc(-c2cc(C(F)(F)F)nn2-c2ccc(S(N)(=O)=O)cc2)cc1,inactive
10,CN(C)C(=O)C(CCN1CCC(O)(c2ccc(Cl)cc2)CC1)(c1ccccc1)c1ccccc1,inactive
11,NC(=O)NO,5.9 µM (active)
12,CC#C[C@]1(O)CC[C@H]2[C@@H]3CCC4=CC(=O)CCC4=C3[C@@H](c3ccc(N(C)C)cc3)C[C@@]21C,2.64 µM (active)
13,OCCN1CCN(CCCN2c3ccccc3Sc3ccc(C(F)(F)F)cc32)CC1,7.43 µM (active)
14,Nc1nc2c(ncn2COC(CO)CO)c(=O)[nH]1,20.9 µM (active)
15,CN(C)CCC=C1c2ccccc2C=Cc2ccccc21,inactive
16,CN(CCOc1ccc(NS(C)(=O)=O)cc1)CCc1ccc(NS(C)(=O)=O)cc1,inactive
17,CN1C2CCC1CC(OC(=O)C(CO)c1ccccc1)C2 (stereo not given),inactive
18,N[C@@H](Cc1c[nH]c2ccc(O)cc12)C(=O)O,inactive
19,O=C(Nc1ccc([N+](=O)[O-])cc1Cl)c1cc(Cl)ccc1O,1.05 µM (active)
20,C[C@@H]1CC(=O)NN=C1c1ccc(NN=C(C#N)C#N)cc1,inactive
